This is part of a sample that, as a whole, favours compounds with a hit. Of some 83,000 tested, about 20% had one in any assay.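 Values shown are percent growth following 48 h exposure of cells in 96-well plates to a single concentration of compound; below 10 was considered active.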 Active and inactive are the calls of the source. *1 amine or outer side, *2 acyl side, *3 side chain or, on linkers, in order; H or OH if unused. Where a SMILES comes first, the peptide text is derived from it. [ ]: non-standard residue; d: D form. The star is where a group is joined. X5 = CCC(=O)CC1CC(C)CC(C(=O)[*:2])N1[*:1]; X4 = CCCCCCCCC(C)C(=O)*; Aib = CC(C)(N)C(=O)O; X6 = CC(CN(C)CCO)N*
How the values were obtained:
Assay in all cases: NCI-60 one-dose screen, 48 h (100 = growth as untreated, 0 = no growth, -100 = all killed)
Conditions in all cases: 10 µM unless noted
[1] = tested on: NCI-H23 lung
[2] = tested on: NCI-H226 lung
[3] = tested on: NCI-H322M lung
[4] = tested on: HOP-62 NSCLC
[5] = tested on: NCI-H460 lung
[6] = tested on: HOP-92 NSCLC
[7] = tested on: NCI-H522 lung
[8] = tested on: A549/ATCC NSCLC
[9] = tested on: 786-0 renal
[10] = tested on: COLO 205 colon

Measured: growth

c1ccc(-c2cccc(-c3ccccn3)n2)nc1
active: [2] 4.69% | [4] 7.3% | [5] 3.53% | [8] 9.52% | [10] 4.26%
inactive: [1] 21.3% | [3] 26.9% | [6] 42.4% | [7] 18.3% | [9] 16.2%

CCOC(=O)c1cc(CC)sc1NC(=O)CC(C)=O
inactive: [1] 43.2% | [2] 70.1% | [3] 95.3% | [4] 73% | [5] 50.9% | [6] 59% | [7] 34.4% | [8] 78% | [9] 54.5% | [10] 90.2%

CCN(CC)CC(O)c1cc(-c2ccc(Cl)cc2)nc2cc(Cl)ccc12 (configuration not stated)
active: [5] -0.34% | [7] -70.4% | [10] -73%
inactive: [1] 70.8% | [2] 78.5% | [3] 79.2% | [4] 54.6% | [6] 19.3% | [8] 14.6% | [9] 46.3%

COc1cc(NC(=O)C2=C(C)NC(C)=C(C(=O)Nc3cc(OC)c(Cl)cc3OC)C2c2cccc([N+](=O)[O-])c2)c(OC)cc1Cl
inactive: [1] 34.6% | [2] 45.7% | [3] 46.3% | [4] 43.2% | [5] 36.8% | [6] 13.2% | [7] 46.8% | [8] 35.7% | [9] 39% | [10] 50.5%

CCCCCCCCC(C)C(=O)N1CCCC1C(=O)N1C(CC(=O)CC)CC(C)CC1C(=O)NC(C)C(=O)NC(C)(C)C(=O)NC(C)(C)C(=O)NC(C(=O)NC(C)C(=O)NC(C)(C)C(=O)NC(C)(C)C(=O)NC(C)CN(C)CCO)C(C)CC (configuration not stated) (X4-P[X5]A[Aib][Aib]IA[Aib][Aib]-X6; configuration not given here)
active: [2] -50.7% | [4] -81.5% | [5] -83.7% | [6] -23.8% | [7] -62.9% | [8] -62% | [9] -53.7% | [10] -75.9%
inactive: [1] 195% | [3] 21.2%

O=C(O)c1ccc2c(c1)C(=O)c1ccccc1C2=O
inactive: [1] 103% | [2] 92% | [3] 102% | [4] 90.9% | [5] 105% | [6] 93.9% | [7] 98.6% | [9] 103% | [10] 100%

Cc1cc(=O)oc2cc(O)cc(O)c12
inactive: [1] 107% | [2] 97.7% | [3] 103% | [4] 87.2% | [5] 99% | [6] 100% | [7] 88.7% | [9] 98% | [10] 110%

Nc1ccc(-c2ccc(N)c(S(=O)(=O)O)c2)cc1S(=O)(=O)O
inactive: [1] 112% | [2] 119% | [3] 116% | [4] 101% | [5] 117% | [6] 74.4% | [7] 125% | [8] 117% | [9] 106% | [10] 114%

O=C1Nc2ccc(Br)cc2C1=O
inactive: [1] 97.5% | [2] 93.3% | [3] 102% | [4] 100% | [5] 102% | [6] 103% | [7] 99.8% | [9] 109% | [10] 106%

O=C(NNc1ccccc1)OCc1ccccc1
inactive: [1] 103% | [2] 97.7% | [3] 67.6% | [4] 100% | [5] 79.5% | [6] 82% | [7] 82.1% | [8] 70.7% | [9] 78.2% | [10] 97.6%

Clc1ccc(Cc2nc3ccccc3s2)cc1
inactive: [1] 89.3% | [2] 89.2% | [3] 89.2% | [4] 115% | [5] 105% | [6] 122% | [7] 99.1% | [8] 96.4% | [9] 109% | [10] 117%

COc1cc(OC)c(/C=C/c2c3ccccc3cc[n+]2C)c(OC)c1
active: [7] -19.3% | [10] -35.3%
inactive: [1] 17.3% | [2] 33.3% | [3] 32.9% | [4] 35.3% | [5] 10.8% | [6] 36.6% | [8] 14.7% | [9] 62.8%

CCCCCCC1N=C(N)N=C(N)N1c1cccc(Cl)c1 (configuration not stated)
inactive: [2] 67.7% | [3] 43% | [4] 34.6% | [5] 18.4% | [6] 15% | [7] 80.2% | [8] 35.4% | [9] 21.8% | [10] 54.4%
active: [1] 6.77%

— PubChem BioAssay (NCI)
